This passage reports CPE inhibition results from PubChem BioAssay AID651640 (Broad Institute, 2012).

The structures appear in SMILES notation. Where “and” joins values, the source holds several entries; their conditions need not be identical. Identical values can stand only once. The campaign covered roughly 350,000 compounds. About 6,000 (1.7%) were called active. Not shown: some 5% with an inconclusive outcome. Cut-off read from the data, not from the text of the source: active = CPE inhibition above about 20% (passing the limit was not always enough); inconclusive = no clear call, values can overlap the other calls; tested in BHK-21 cells. What follows is part of a selection rich in actives, with near analogues and random picks from the rest. More than one record can exist for a structure, and the calls need not agree.

A short description of this experiment: inhibitors of DENV2 cytopathic effect, primary screen, cell-based, plate reader, single concentration (AID 651640).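 Note: 0% = median of neutral control wells and 100% = median of positive control wells.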 The settings on record: DENV2-infected cells, cytopathic effect rescue, at 9.99 µM, stronger effect = higher value.
`COc1ccc2c3c([nH]c2c1)[C@@H](CO)N(Cc1ccccc1F)CC31CN(C(=O)C2CC2)C1`: the CPE inhibition is 2.19% (inactive).
For `COc1ccc(S(=O)(=O)Nc2ccc3c(c2)CC(=O)N([C@H](C)CO)C[C@@H](C)[C@H](CN(C)S(=O)(=O)c2c(C)noc2C)O3)cc1`, the CPE inhibition was -6.33% (inactive).
The figure for `COc1cccc(S(=O)(=O)N2CC3(CCN(C)CC3)c3c(n(C)c4cc(OC)ccc34)[C@H]2CO)c1` is 3.74% (inactive).
The figure for `C[C@@H]1CN([C@@H](C)CO)C(=O)c2cc(NC(=O)Nc3ccc(C(F)(F)F)cc3)ccc2O[C@@H](C)CCCCO[C@@H]1CN(C)C(=O)Nc1cccc2ccccc12` is -5.51% (inactive); for `C[C@H]1CCCCO[C@@H](CN(C)Cc2ccc3c(c2)OCO3)[C@@H](C)CN([C@@H](C)CO)C(=O)c2cc(NC(=O)c3ccccc3)ccc2O1` it is -5.55% (inactive); for `C[C@H]1CN([C@@H](C)CO)C(=O)c2cccc(NC(=O)C3CCOCC3)c2O[C@@H]1CN(C)C` it is 39.5% (active).
The figure for `CC(C)c1nc2cc(C(=O)NC(C)c3cnn(C)c3)ccc2o1` (stereo unspecified) is 1.88% (inactive); for `C[C@@H]1CCCCO[C@@H](CN(C)CC2CCCCC2)[C@H](C)CN([C@H](C)CO)C(=O)c2cc(NC(=O)C3CCCCC3)ccc2O1` it is -14.3% (inactive).
On to `CCCN1C[C@@H](C)[C@@H](OC)CN(C)C(=O)c2ccc(NC(=O)CC(F)(F)F)cc2OC[C@H]1C`, for which the CPE inhibition was 1.09% (inactive).
The figure for `C[C@@H]1CCCCO[C@@H](CN(C)Cc2ccc(C(=O)O)cc2)[C@H](C)CN([C@H](C)CO)C(=O)c2cc(NC(=O)Nc3ccc(F)cc3)ccc2O1` is 4.69% (inactive); for `COc1ccc2c3c(n(C)c2c1)[C@@H](CO)N(C(C)=O)CC31CCN(Cc2nccs2)CC1` it is -1.04% (inactive); for `C[C@H](CO)N1C[C@H](C)[C@@H](CN(C)C(=O)Nc2ccc3c(c2)OCO3)Oc2ccc(NC(=O)NC3CCCCC3)cc2CC1=O` it is 9.47% (inactive).
Turning to `O=C(N[C@@H]1C=C[C@@H](CC(=O)N2CCOCC2)O[C@H]1CO)c1ccccn1`, the CPE inhibition is -8.41% (inactive).
The value for `COc1ccccc1NC(=O)N1C[C@H]2[C@@H](c3ccccc31)[C@@H](CO)N2C(=O)C1CCCC1` was -7.24% (inactive); that for `CCCOC(=O)c1c(NC(=O)c2cnn3c2NC(c2ccccc2)CC3C(F)(F)F)sc2c1CCCC2` (stereo unspecified) was 84.1% (active); that for `O=C(C[C@H]1C=C[C@@H](NC(=O)Nc2cc(F)ccc2F)[C@@H](CO)O1)NCc1ccc2c(c1)OCO2` was 3.1% (inactive).
The figure for `COc1ccc(OC)c(C(=O)c2ccc(Cl)cc2)c1` is 1.87% (inactive).
The value for `CNC[C@@H]1OCCCC[C@H](C)Oc2ccc(NC(=O)Nc3ccc(OC)cc3)cc2C(=O)N([C@H](C)CO)C[C@@H]1C` was 7.49% (inactive); that for `Cc1noc(C)c1S(=O)(=O)N(C)C[C@@H]1OCCCC[C@H](C)Oc2ccc(NC(=O)Nc3ccc4c(c3)OCO4)cc2C(=O)N([C@H](C)CO)C[C@H]1C` was 27.1% (active).
`CN(C)CC(=O)N1CC2(C1)[C@H](c1ccccc1)[C@@H](CO)N2C(=O)C1CCCCC1`: the CPE inhibition is -1.45% (inactive).
The figure for `Cc1noc(C)c1S(=O)(=O)Nc1ccc2c(c1)CC(=O)N([C@@H](C)CO)C[C@H](C)[C@H](CN(C)C(=O)Nc1ccccc1)O2` is -4.97% (inactive); for `COc1cc2c(=O)n(C)c3ccccc3c2cc1OC` it is 0.702% (inactive).
The figure for `Cc1nc(SCc2ccc(F)cc2)c([N+](=O)[O-])[nH]1` is 70.9% (active).
Consider `COc1ccc(NC(=O)Nc2ccc3c(c2)C(=O)N([C@H](C)CO)C[C@@H](C)[C@H](CN(C)Cc2ccccc2)O3)cc1`, for which the CPE inhibition is -6.1% (inactive).
The value for `N#Cc1c(NC(=O)c2ccc(N3CCOCC3)c([N+](=O)[O-])c2)sc2c1CCCC2` was 46.3% (active); that for `Cc1noc(C)c1NC(=O)Nc1ccc2c(c1)C(=O)N([C@H](C)CO)C[C@@H](C)[C@H](CN(C)S(=O)(=O)c1ccc(Cl)cc1)OCCCC[C@H](C)O2` was -4.55% (inactive).
Consider `CCN(CC)S(=O)(=O)c1ccc(C)c(NC(=O)COc2ccc(Br)cc2Cl)c1`, for which the CPE inhibition was 52.1% (active).
The figure for `C[C@H]1CN([C@@H](C)CO)C(=O)c2ccccc2-c2ccccc2CO[C@H]1CN(C)S(=O)(=O)c1ccccc1C#N` is -1.68% (inactive); for `COc1ccc(CN(C)C[C@H]2OCCCC[C@H](C)Oc3ccc(NC(=O)Nc4ccc5c(c4)OCO5)cc3C(=O)N([C@H](C)CO)C[C@@H]2C)cc1` it is -3.02% (inactive).
For the compound `C[C@H]1CN([C@@H](C)CO)C(=O)c2cccc(NC(=O)Nc3ccccc3)c2O[C@H]1CN(C)C(=O)Nc1cccc2ccccc12`, the CPE inhibition is 3.97% (inactive).
The value for `O=C(COc1ccc2c3c(c(=O)oc2c1)CCC3)NC1CCCCC1` was 2.16% (inactive); that for `O=S(=O)(c1ccccc1)N1CC[C@@H]2[C@H]1c1cc(C#Cc3cccc(F)c3)ccc1N[C@@H]2CO` was -8.72% (inactive); that for `Cc1cccc(C(=O)O)c1[N+](=O)[O-]` was 29.4% (active).
The figure for `C[C@H](NC(=O)N(C)C[C@@H]1OCc2ccccc2-c2ccccc2C(=O)N([C@H](C)CO)C[C@@H]1C)c1ccccc1` is 3.49% (inactive); for `C[C@@H]1CN([C@@H](C)CO)S(=O)(=O)c2ccc(-c3cccc(C(=O)N(C)C)c3)cc2O[C@@H]1CN(C)C` it is -3.85% (inactive).
The value for `CN1C(=O)c2cc(NC(=O)C3CCCC3)ccc2OC[C@H]2O[C@@H](CC(=O)NCCc3ccncc3)CC[C@H]21` was 5.23% (inactive).
As to `C[C@@H]1CN([C@@H](C)CO)C(=O)c2cc(NC(=O)Nc3cccc4ccccc34)ccc2O[C@@H](C)CCCCO[C@@H]1CN(C)S(=O)(=O)c1ccc(Cl)cc1`, the CPE inhibition was -12.5% (inactive).
In the case of `Cc1ccc(S(=O)(=O)Nc2ccc3c(c2)C(=O)N([C@H](C)CO)C[C@H](C)[C@@H](CN(C)S(=O)(=O)c2cn(C)cn2)OCCCC[C@H](C)O3)cc1`, the CPE inhibition is 39.2% (active).
The value for `Cc1noc(C)c1NC(=O)N(C)C[C@@H]1OCCCC[C@H](C)Oc2ccc(NC(=O)c3ccccc3)cc2C(=O)N([C@@H](C)CO)C[C@@H]1C` was 16.5% (inactive); that for `C[C@@H]1CN([C@@H](C)CO)C(=O)c2cccc(NS(=O)(=O)c3ccc(F)cc3)c2O[C@H]1CN(C)S(=O)(=O)c1cccs1` was -1.22% (inactive).
Turning to `COc1ccc(CNC(=O)C[C@H]2C[C@H](C(=O)N3CCOCC3)[C@@]3(CCC4CCCC4)c4[nH]c5ccc(Cl)cc5c4CCN3C2=O)cc1OC`, the CPE inhibition is 0.122% (inactive).
The figure for `COc1ccccc1NC(=O)N[C@H]1CC[C@@H](CC(=O)N[C@@H](C)c2ccccc2)O[C@H]1CO` is 3.47% (inactive); for `CN1[C@@H]2c3ccc(-c4cccc(F)c4)c(=O)n3C[C@@H]2[C@@H](CO)[C@@H]1C(=O)NC1CCC1` it is -3.71% (inactive); for `C[C@@H]1CN([C@H](C)CO)C(=O)Cc2cc(NC(=O)CCN3CCOCC3)ccc2O[C@H]1CN(C)CC1CC1` it is -0.438% (inactive).
The figure for `C[C@@H]1CN([C@H](C)CO)C(=O)c2cc(C#CCC3CCCC3)cnc2O[C@H]1CN(C)C(=O)c1cnccn1` is 4.48% (inactive); for `COc1ccccc1CNC(=O)CCCN1C(=O)NC2(CCCC2)C1=O` it is 54.7% (active).
The figure for `O=C(N[C@H]1CC[C@H](CCn2cc(-c3ccccc3F)nn2)O[C@@H]1CO)c1ccc2c(c1)OCO2` is 6.43% (inactive); for `O=C(NC[C@H]1CC[C@@H]2[C@@H](CN2S(=O)(=O)c2ccccc2F)O1)C1CCCCC1` it is -10.6% (inactive); for `O=C(C[C@@H]1CC[C@@H]2[C@H](COC[C@H](O)CN2C(=O)Cc2ccccc2)O1)NC1CCC1` it is 34.4% (active).
For `Cc1ccc(S(=O)(=O)N(C)C[C@@H]2Oc3ccc(NC(=O)c4ccncc4)cc3CC(=O)N([C@H](C)CO)C[C@H]2C)cc1`, the CPE inhibition is 20.7% (active).
The value for `Cc1ccc(-n2nc3c(c2NC(=O)CCC2CCCCC2)CS(=O)C3)cc1` (stereo unspecified) was -3.75% (inactive); that for `COc1cccc(S(=O)(=O)N[C@H]2CC[C@H](CC(=O)NC3CCC3)O[C@H]2CO)c1` was -5.34% (inactive); that for `COc1ccc(NC(=O)Nc2ccc3c(c2)C(=O)N([C@H](C)CO)C[C@@H](C)[C@@H](CN(C)C(=O)NC(C)C)OCCCC[C@H](C)O3)cc1` was 4.29% (inactive).
The figure for `Cc1noc(C)c1NC(=O)Nc1ccc2c(c1)C(=O)N([C@H](C)CO)C[C@H](C)[C@@H](CN(C)S(=O)(=O)c1cn(C)cn1)O2` is 8.16% (inactive) and 22.2% (active).
Regarding `C[C@@H]1CN([C@@H](C)CO)C(=O)c2cc(NC(=O)Nc3ccc(C(F)(F)F)cc3)ccc2O[C@@H](C)CCCCO[C@H]1CN(C)C(=O)CCCN(C)C`, the CPE inhibition is -0.11% (inactive).
The figure for `COc1ccc(NC(=S)Nc2ccc(S(N)(=O)=O)cc2)c(C)c1` is 5.31% (inactive).
The figure for `O=C(NCc1ccccc1)C1CNCC(C(=O)NCc2ccccc2)C1` (stereo unspecified) is -5.52% (inactive).
The figure for `CO[C@@H]1CN(C)C(=O)c2ccc(NC(=O)C3CC3)cc2OC[C@@H](C)N(CC2CCOCC2)C[C@H]1C` is 0.64% (inactive).
Turning to `CO[C@H]1CN(C)C(=O)c2cc(NS(C)(=O)=O)ccc2OC[C@H](C)N(C(=O)C2CCCC2)C[C@H]1C`, the CPE inhibition was -6.55% (inactive).
As to `CC(C)NC(=O)N(C)C[C@H]1Oc2ncc(-c3cccc(C#N)c3)cc2C(=O)N([C@@H](C)CO)C[C@H]1C`, the CPE inhibition was 1.79% (inactive).
The figure for `C[C@@H]1CN([C@H](C)CO)S(=O)(=O)c2ccc(-c3ccc(C(=O)N(C)C)cc3)cc2O[C@@H]1CN(C)C(=O)Nc1ccccc1F` is 2.86% (inactive).
The figure for `CCCC#Cc1cnc2c(c1)C(=O)N([C@H](C)CO)C[C@@H](C)[C@@H](CN(C)C(=O)Nc1ccccc1F)O2` is -4.21% (inactive).
The value for `CO[C@@H]1CN(C)C(=O)c2cc(NC(=O)c3ccc4c(c3)OCO4)ccc2OC[C@H](C)N(CCC(F)(F)F)C[C@H]1C` was 2.23% (inactive); that for `CN1CCN(CC(=O)Nc2cccc([N+](=O)[O-])c2)CC1` was -4.21% (inactive); that for `COc1ccc(S(=O)(=O)N(C)C[C@@H]2OCCCC[C@@H](C)Oc3ccc(NC(=O)c4ccccc4)cc3C(=O)N([C@@H](C)CO)C[C@H]2C)cc1` was 53.6% (active).
Take `C[C@@H]1CN([C@@H](C)CO)C(=O)c2cccc(NC(=O)C3CC3)c2O[C@@H]1CN(C)C`: the CPE inhibition was 11.8% (inactive).
The value for `Cc1ccc(-c2cc(=O)c3ccc(Cl)cc3[nH]2)cc1` was 0.541% (inactive).
The value for `COC(=O)[C@]12CCCCC=C1N(Cc1cccc3ccccc13)C(=O)[C@H](CC(=O)N1CCOCC1)C2` was 99.4% (active).
The figure for `CC(C)C(=O)Nc1ccc2c(c1)C(=O)N(C)[C@@H]1CC[C@@H](CC(=O)NCCc3ccccc3)O[C@H]1CO2` is 19% (inactive); for `CC(C)NC(=O)N(C)C[C@@H]1OCCCC[C@@H](C)Oc2ccc(NC(=O)c3ccccc3)cc2C(=O)N([C@@H](C)CO)C[C@H]1C` it is 3.29% (inactive).
In the case of `O=C(C[C@H]1C=C[C@H](NC(=O)c2cccc(F)c2)[C@@H](CO)O1)NCc1ccc(Oc2ccccc2)cc1`, the CPE inhibition is -9.22% (inactive).
